These molecules were tested on Plasmodium falciparum Sir2 (PF13_0152, Sir2A) (assay: pfSir2 binders on small-molecule microarrays, primary screen, biochemical, small-molecule microarray, 635 nm fluorescence (AID 1098;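 also: score merges spot fluorescence intensity with its signal-to-noise ratio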)). Settings: small-molecule microarray binding, fluorescence 635 nm; higher = more signal.

Structure (SMILES) | composite z-score
COc1cc2c(cc1OC)CN(C(=O)[C@H]1[C@@H]3C(=O)O[C@@H](c4ccccc4)[C@@H](c4ccccc4)N3[C@@H](c3ccc(O)cc3)[C@]13C(=O)Nc1ccc(C#CC4=CCCCC4)cc13)CC2 | 1.32
CN1C(=O)C2C=CC(C(O)c3cc(C(F)(F)F)cc(C(F)(F)F)c3)N(N3CCCCC3)C2C1=O (stereo not given) | 0.567
COCC(=C=CC[C@H](O)c1ccccc1OCCO)C[C@H](O)c1cc(Cl)cc(Cl)c1O | 0.588
CCCN1C(=O)[C@]2(CCS(=O)(=O)c3ccccc3)N=C(c3ccc(OCCCO)cc3)O[C@@H]2c2ccccc21 | 1.19
COc1cc2c(cc1OC)CN(C(=O)[C@H]1[C@@H]3C(=O)O[C@@H](c4ccccc4)[C@@H](c4ccccc4)N3[C@@H](c3ccc(O)cc3)[C@]13C(=O)Nc1ccc(C#CCNC(N)=O)cc13)CC2 | 1.11
CN(C)CCCNC(=O)[C@@]1(C)c2ccccc2C(=O)N(Cc2cc(F)cc(C(F)(F)F)c2)[C@H]1c1ccc(CO)cc1 | 1.34
O=C1C2C=CC(C(O)C3CCCCC3)N(Nc3ccc([N+](=O)[O-])cc3)C2C(=O)N1c1ccccc1 (stereo not given) | 1.26
O=C1OCCC/C=C\[C@H]2OC34C=CCN(c5ccc6ccccc6c5)C(=O)[C@H]3N(CCCCCCO)C(=O)[C@@H]4C12 (stereo not given in full) | 1.35
COCCOC(=O)N1C(=O)[C@@]2(c3cc(C#CCNC(N)=O)ccc31)[C@H](C(=O)NC[C@H](O)c1ccccc1)[C@H]1C(=O)O[C@H](c3ccccc3)[C@H](c3ccccc3)N1[C@@H]2c1ccccc1OCCO | 1.5
CC(C)(C)OC(=O)CC[C@@]12N=C(c3ccc(OCCCO)cc3)O[C@@H]1c1ccccc1N(CCS(=O)(=O)c1ccccc1)C2=O | 0.691
COC(=O)[C@@]1(Cc2ccc(F)cc2)[C@H]2c3cc(C(=O)N4CCCC4)n(Cc4cc(C)n(C)n4)c3C[C@H]2CN1C(=O)c1ccccc1 | 0.89
COC(=O)c1c(CC[C@@H](CO)NC(=O)N2CCC[C@H]2Cn2cc(-c3ccccn3)nn2)oc(C(C)=O)c1C(=O)OC | 1.23
CCOC(=O)[C@H]1CC=C2CC1C(=O)N1CCC[C@@H]1[C@@H]2O[Si](C)(C)C(C)(C)C (stereo not given in full) | -0.105
C=CCC(OC(C)=O)[C@@H]1[C@@H](N(Cc2ccc(-c3ccccc3)cc2)C(=O)Cc2ccc(F)cc2)c2cc(OCCCO)ccc2N1C(=O)c1ccc(-c2ccccc2)cc1 (stereo not given in full) | 0.152
CCOC(=O)C[C@H]1[C@H](OC(=O)Cc2ccc3c(c2)OCO3)[C@@H](NC(=O)c2ccc(-c3ccccc3)cc2)c2cc(OCCCO)ccc2N1C(=O)c1ccc2ccccc2n1 | -0.0119
COCCCNC(=O)[C@@]1(Cc2ccccc2)N=C(c2ccc(OCCCO)cc2)O[C@H]1c1ccccc1 | 1.19
NC(=O)[C@@H]1[C@H]2C(=O)O[C@H](c3ccccc3)[C@H](c3ccccc3)N2[C@H](c2ccc(O)cc2)[C@@]12C(=O)Nc1ccc(C#CC3(O)CCCCCC3)cc12 | 0.61
COc1cc2c(cc1O)C(C1CC1)N(Cc1cc3c(cc1Br)OCO3)CC2 (stereo not given) | 0.802
CCCCCC1=C2CNC(CCC)(C(=O)OC)C=C2C(C)C1=O (stereo not given) | 0.0288
COc1ccc(C(O)C2C=CC3C(=O)NC(=O)C3N2Nc2ccccn2)c2ccccc12 (stereo not given) | 0.157
COC(=O)C(CC#Cc1ccc2c(c1)[C@]1(C(=O)N2)[C@H](C(=O)O)[C@H]2C(=O)O[C@H](c3ccccc3)[C@H](c3ccccc3)N2[C@@H]1c1ccc(O)cc1)C(=O)OC | 0.472
CC1(C)[C@@H]2CC(C(O)C3C=CC4C(=O)N(c5ccccc5)C(=O)C4N3Nc3ccccc3)=C[C@H]1C2 (stereo not given in full) | 0.576
COc1ccc([Si](C)(C)[C@H]2[C@H](CCn3cc([C@H](O)c4ccccc4)nn3)O[C@@]3(C(=O)N(Cc4cccc(N5CCOC5=O)c4)c4ccccc43)[C@@H]2C)cc1 | 0.463
COc1cc2c(cc1O)C=[N+](Cc1cccc(OC(F)(F)F)c1)CC2 | 0.674
COC(=O)[C@@]1(Cc2ccc(OC)cc2)[C@H]2c3cc(C(=O)N(C)C)n(CCN4CNCC4=O)c3C[C@H]2CN1C(=O)c1ccccc1 | 0.44
